Data published in PubChem BioAssay (NCI).
Compounds without any hit were thinned out: in the full panel of roughly 83,000, 20% have a hit.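 Cell lines were cultured in 96-well plates, exposed to a single compound concentration, and assessed for percent growth 48 hours later.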 Values without a mark were called inactive. Calls of active or inactive are those of the source. Rule for the calls: active = growth percent below 10; inactive = the rest.

Experiments:
Assay in all cases: NCI-60 one-dose screen, 48 h (100 = growth as untreated, 0 = no growth, -100 = all killed)
[1] = test system: SK-MEL-2 melanoma; details: 10 µM unless noted
[2] = test system: SN12C renal; details: 10 µM unless noted
[3] = test system: UO-31 renal; details: 10 µM unless noted
[4] = test system: TK-10 renal; details: 10 µM unless noted
[5] = test system: ACHN renal; details: 10 µM unless noted
[6] = test system: CAKI-1 renal; details: 10 µM unless noted
[7] = test system: A498 renal; details: 10 µM unless noted
[8] = test system: CCRF-CEM leukemia; details: 10 µM unless noted
[9] = test system: MOLT-4 leukemia; details: 10 µM unless noted
[10] = test system: RPMI-8226 leukemia; details: 10 µM
[11] = test system: OVCAR-8 ovarian; details: 10 µM unless noted
[12] = test system: OVCAR-5 ovarian; details: 10 µM unless noted
[13] = test system: OVCAR-4 ovarian; details: 10 µM unless noted
[14] = test system: SK-OV-3 ovarian; details: 10 µM
[15] = test system: IGROV1 ovarian; details: 10 µM unless noted
[16] = test system: OVCAR-3 ovarian; details: 10 µM unless noted
[17] = test system: HS 578T breast; details: 10 µM unless noted
[18] = test system: NCI/ADR-RES ovarian; details: 10 µM unless noted
[19] = test system: SR leukemia; details: 10 µM unless noted

| Structure (SMILES) | growth [1] | growth [2] | growth [3] | growth [4] | growth [5] | growth [6] | growth [7] | growth [8] | growth [9] | growth [10] | growth [11] | growth [12] | growth [13] | growth [14] | growth [15] | growth [16] | growth [17] | growth [18] | growth [19] [%] |
| --- | --- | --- | --- | --- | --- | --- | --- | --- | --- | --- | --- | --- | --- | --- | --- | --- | --- | --- | --- |
| O=C1/C(=C/c2ccc(Cl)cc2)CN(Cc2cn(CCCNc3ccnc4cc(Cl)ccc34)nn2)C/C1=C\c1ccc(Cl)cc1 | -35.2% (active) | -80.2% (active) | -98% (active) | -56.6% (active) | -99.3% (active) | -20.4% (active) | -61.3% (active) | -31.2% (active) | -16.7% (active) | -49.3% (active) | -42.3% (active) | -74.1% (active) | -9.71% (active) | -48.5% (active) | -0.666% (active) | -90.4% (active) | 9.27% (active) | 2.36% (active) |  |
| FC(F)(F)c1cc(CNc2ncc(Br)c(Cl)n2)cc(C(F)(F)F)c1 | 94% | 99.7% | 83.3% | 97.9% | 104% |  | 96.7% | 83.2% | 86% | 88.5% | 101% | 102% | 102% | 92.5% | 91.7% | 120% | 99.4% | 93.2% | 85.8 |
| Clc1ccc(Nc2ccnc(N3CCN(c4ccnc5cc(Cl)ccc45)CC3)n2)cc1 | 73.7% | 51.4% | -8.75% (active) |  | 41.9% | 34.8% | -1.58% (active) | 38.4% | 31.9% | 34.5% | 61.4% | 70.6% | 41.9% | 62.5% | -4.05% (active) | 35.5% | 49.1% |  | 37.2 |
| COc1ccc(-c2cc(=O)oc3c4c(ccc23)OCN(Cc2ccc(F)cc2)C4)cc1 | 94.2% | 58.6% | 42.7% | 62.4% | 64.7% | 51.7% | 38.9% | 52.4% |  | 30.1% | 56.7% | 80.2% | 35.2% | 74.3% | 64.5% | 52.4% | 83.1% | 45.9% | 54.7 |
| O=C(N/N=C/c1ccc2c(c1)OCO2)c1cnn2c1NC(c1ccccc1)C2 (stereo unspecified) | 50.1% | 73.7% | 67.5% | 70.3% | 46% | 21.1% |  | 67.7% | 75.2% |  | 66.8% | 78.1% | 48.9% |  | 51.5% | 25.2% | 32.5% | 55.6% | 31.6 |
| O=C1CC2c3cc(-c4cc5ccccc5o4)ccc3CCN2C(=O)N1c1ccccc1 (stereo unspecified) | 83% | 89.3% | 58.8% | 78.5% | 99.6% | 80.8% | 82% | 68.2% |  | 68.1% | 88.4% | 97.9% | 84.7% | 80% | 84.6% | 99.3% | 107% | 81.4% | 57.6 |
| C[C@H]1C(=O)C23CCC1C[C@@]21O[C@@H]2C(C)(C)C=CC(=O)C23COC1=O | 104% | 103% | 81.5% | 98.9% | 104% | 101% | 92% | 71.7% |  | 93.5% | 101% | 109% | 108% | 102% | 110% | 126% | 109% | 106% | 102 |
| COc1ccc(Nc2[nH]n(C3=Nc4ccccc4Sc4ccccc43)c(=O)c2C#N)cc1 | 59.4% | 50.1% | 35.6% | 65.9% | 40.3% |  |  | 50.2% | 46.5% | 37% | 40.2% | 102% | 47.5% | 53.5% | 55.1% | 52.4% |  | 45.2% | 70.8 |
| COc1ccc(/C=N/NC(=O)c2cnn3c2NC(c2ccccc2)C3)cc1OC1CCCC1 (stereo unspecified) | 107% | 90.7% | 80.1% | 109% | 95.3% | 77.8% |  | 90.7% | 69.1% | 79% | 85% | 101% | 76.5% |  | 101% | 106% | 88% | 92.7% | 47.2 |
